The source of these data is PubChem BioAssay (EPA / NIEHS).

For orientation: AC50 means the concentration at which the activity in the assay is half-maximal.

Assay [1] deals with Luciferin 4-monooxygenase (Photinus pyralis) (UniProt P08659). The assay is described as follows: CCTE_Simmons_QuantiLum_inhib_2: CCTE's Firefly Luciferase Inhibition Assay, Simmons Lab (AID 2283767).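 As to AC50: potency for inhibitors that lower luciferase luminescence relative to DMSO.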 Put shortly: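 Cell-free QuantiLum luciferase, 5 ng/well; compounds 5 nM–87.5 uM final, 8 conc, 0.5% DMSO; 30 min, 37C, dark. Detection reagent (150 uM D-luciferin, 147 uM dATP, CoA, DTT, pH 7.8 final) injected per well, kinetic luminescence. Triplicate biological replicates.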

Assay [2] can be described thus: ACEA_AR_agonist_AUC_viability: ACEA Biosciences xCELLigence Real-Time Cell Analysis on Androgen Receptor Agonism for Viability (AID 2283775).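 As to AC50: viability read 80 hours after compound addition.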 The method in brief: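 Viability endpoint from xCELLigence impedance in 22Rv1 prostate cells at 80 h. Eight-point series, 100 uM maximum final.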
The nature of assay [3]: ACEA_AR_antagonist_AUC_viability: ACEA Biosciences xCELLigence Real-Time Cell Analysis on Androgen Receptor Antagonism for Viability (AID 2283776).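 Also: 22Rv1 human prostate cancer cells growing on impedance electrode plates; hits lower the growth signal relative to DMSO meaning cytotoxicity.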 The method in brief: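 Impedance read-out (RT-CES): area under growth curve at 80 h post-dose, loss of signal scored vs DMSO baseline. 22Rv1 cells; 8-pt 1:4 series, top 100 uM final, ≤0.5% DMSO; biological duplicate.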
The nature of assay [4]: ACEA_ER_AUC_viability: ACEA Biosciences xCELLigence Real-Time Cell Analysis on Estrogen Receptor Agonism for Viability (AID 2283782).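 Also: hit means loss of impedance signal meaning reduced cell growth or viability.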 The method in brief: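 Read-out: real-time electrical impedance (RT-CES) area under curve, loss of signal taken as reduced viability, normalized to DMSO baseline. T-47D cells, charcoal-stripped serum medium, compounds up to 100 uM final, continuous exposure, 80 h.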

For assay [5], the target named is AR (gene 367) (UniProt P10275). The assay is described as follows: ACEA_AR_agonist_80hr: ACEA Biosciences xCELLigence Real-Time Cell Analysis on Androgen Receptor Agonism for Proliferation (AID 2283783).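 Also: hits increase impedance growth signal above DMSO baseline.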 Put shortly:
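Impedance (RT-CES) growth signal at 80 h post-dose; 22Rv1 cells, 8-pt 1:4 series, top 100 uM final, DMSO ≤0.5%; duplicate plates; gain-of-signal fit relative to DMSO baseline.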

A short description of assay [6]: STM_H9_NormalizedViability: Cytotoxicity Assessment at 120 hours in the Stemina devTOX quickPredict H9 human embryonic stem cell (hESC)-based Assay (AID 2283784). The method in brief: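 CellTiter-Fluor RFU, background-subtracted, expressed relative to 0.1% DMSO neutral control by plate. Pluripotent H9 cells; treatment with daily re-dosing. Plates carried 1uM methotrexate (positive) and 5 nM methotrexate (negative) references.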

Assay [7] has as its target AR (gene 367) (UniProt P10275). Put plainly: ACEA_AR_antagonist_80hr: ACEA Biosciences xCELLigence Real-Time Cell Analysis on Androgen Receptor Antagonism for Proliferation (AID 2283787).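 Also: 22Rv1 human prostate cancer cells with growth followed by electrical impedance; hits lower the impedance growth signal relative to DMSO.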 Put shortly:
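Measures real-time proliferation of 22Rv1 prostate cancer cells by electrode impedance at 80 hours after dosing. Test articles ran at eight concentrations (1:4 steps, top 100 uM final) in biological duplicate.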

A short description of assay [8]: ArunA_NOG_NeuritesPerNeuron: ArunA Biomedical's Neurite Outgrowth (NOG) Assay for Neurites Per Neuron (AID 2283758). The method in brief: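 Differentiated human H9-derived neurons exposed to chemicals for 48 h from seeding, then stained with Hoechst and βIII-tubulin/DyLight 488. Automated imaging counted neurites (processes >10 um) per valid neuron; loss of signal versus DMSO scored.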

Assay [9] can be described thus: ArunA_NOG_BranchPointsPerNeurite: ArunA Biomedical's Neurite Outgrowth (NOG) Assay for Branch Points Per Neurite (AID 2283759). The method in brief:
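Automated image analysis traced neurites (processes >10 um) from valid cell bodies after Hoechst and βIII-tubulin staining. hNN cells from H9 embryonic stem cells, 48 h exposure. Fitted bidirectionally against DMSO.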

Assay [10] deals with zebrafish Estrogen Receptor (ESR1), esr1 (gene 259252) (UniProt P57717). The assay is described as follows: ATG_zfER1_XSP1: Attagene TRANS-FACTORIAL Multi-Species (XSP1) HepG2 Assay for zebrafish Estrogen Receptor (ESR1) (AID 2283772). Put shortly:
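Transfect HepG2 with GAL4-UAS multi-reporter constructs; treat 24 h (medium carries 3 nM 6-alpha-fluorotestosterone); extract RNA, reverse-transcribe, PCR-amplify, FAM-label, digest with HpaI; resolve by capillary electrophoresis and compare against DMSO baseline.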

For assay [11], the system named is zebrafish Estrogen Receptor (ESR2B), gene 317733. The assay is described as follows: ATG_zfER2b_XSP1: Attagene TRANS-FACTORIAL Multi-Species (XSP1) HepG2 Assay for zebrafish Estrogen Receptor (ESR2B) (AID 2283773). The method in brief: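 Multiplexed TRANS format in transfected HepG2 liver cells, chimeric NR-Gal4 from zebrafish ESR2B. 24 h dosing; medium contains 3 nM 6-alpha-fluorotestosterone. mRNA induction by RT-PCR/CE, positive direction vs DMSO.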

For assay [12], the system named is frog Estrogen Receptor (ESR2), gene 100174814. Put plainly: ATG_frER2_XSP1: Attagene TRANS-FACTORIAL Multi-Species (XSP1) HepG2 Assay for frog Estrogen Receptor (ESR2) (AID 2283774). The method in brief: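 HepG2, transient MRTU transfection (GAL4-UAS reporters, exogenous NR-Gal4 chimeras); 24 h compound exposure; 3 nM 6α-fluorotestosterone co-added; total RNA → RT-PCR → 6-FAM primer extension → HpaI → CE. Positive direction vs DMSO.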

Assay [13] has as its system zebrafish Estrogen Receptor (ESR2A), gene 317734. Put plainly: ATG_zfER2a_XSP1: Attagene TRANS-FACTORIAL Multi-Species (XSP1) HepG2 Assay for zebrafish Estrogen Receptor (ESR2A) (AID 2283778). The method in brief: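 Transient transfection of HepG2 (human liver) with MRTU constructs; chemical dosing for 24 h; medium contained 3 nM 6-alpha-fluorotestosterone to partly stimulate AR. RT-PCR/CE fluorescence of reporter transcripts; positive direction vs DMSO.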

In assay [14] the target is Estrogen receptor (Homo sapiens) (UniProt P03372). Put plainly: ATG_hERa_XSP1: Attagene TRANS-FACTORIAL Multi-Species (XSP1) HepG2 Assay for human Estrogen Receptor (ESR1) (AID 2283780). The method in brief: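 Reporter transcripts from multiplexed GAL4-UAS units driven by NR-Gal4 chimeras in transiently transfected HepG2 were measured by RT-PCR with capillary electrophoresis 24 h post-dose, with 3 nM 6-alpha-fluorotestosterone present; gain-of-signal relative to DMSO.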

Assay [15] concerns turtle Estrogen Receptor (ESR1), gene 101933533. The assay is described as follows: ATG_trERa_XSP1: Attagene TRANS-FACTORIAL Multi-Species (XSP1) HepG2 Assay for turtle Estrogen Receptor (ESR1) (AID 2283781). The method in brief: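 Transfect HepG2 with reporter units → dose chemical 24 h (medium has 3 nM 6-alpha-fluorotestosterone) → isolate RNA, RT-PCR → FAM primer extension, HpaI digest → capillary electrophoresis; gain of signal vs DMSO.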

Results filed as inconclusive are left out. A structure can be active in one record and inactive in another. The source made the active and inactive calls. The calls were made as follows: active = hit-call score of the fitted dose curve at least 0.9, where 1 is the maximum; inconclusive = response in the unintended direction; inactive = score below 0.9.

Sequence of AR (gene 367) (P10275 whole entry, looked up): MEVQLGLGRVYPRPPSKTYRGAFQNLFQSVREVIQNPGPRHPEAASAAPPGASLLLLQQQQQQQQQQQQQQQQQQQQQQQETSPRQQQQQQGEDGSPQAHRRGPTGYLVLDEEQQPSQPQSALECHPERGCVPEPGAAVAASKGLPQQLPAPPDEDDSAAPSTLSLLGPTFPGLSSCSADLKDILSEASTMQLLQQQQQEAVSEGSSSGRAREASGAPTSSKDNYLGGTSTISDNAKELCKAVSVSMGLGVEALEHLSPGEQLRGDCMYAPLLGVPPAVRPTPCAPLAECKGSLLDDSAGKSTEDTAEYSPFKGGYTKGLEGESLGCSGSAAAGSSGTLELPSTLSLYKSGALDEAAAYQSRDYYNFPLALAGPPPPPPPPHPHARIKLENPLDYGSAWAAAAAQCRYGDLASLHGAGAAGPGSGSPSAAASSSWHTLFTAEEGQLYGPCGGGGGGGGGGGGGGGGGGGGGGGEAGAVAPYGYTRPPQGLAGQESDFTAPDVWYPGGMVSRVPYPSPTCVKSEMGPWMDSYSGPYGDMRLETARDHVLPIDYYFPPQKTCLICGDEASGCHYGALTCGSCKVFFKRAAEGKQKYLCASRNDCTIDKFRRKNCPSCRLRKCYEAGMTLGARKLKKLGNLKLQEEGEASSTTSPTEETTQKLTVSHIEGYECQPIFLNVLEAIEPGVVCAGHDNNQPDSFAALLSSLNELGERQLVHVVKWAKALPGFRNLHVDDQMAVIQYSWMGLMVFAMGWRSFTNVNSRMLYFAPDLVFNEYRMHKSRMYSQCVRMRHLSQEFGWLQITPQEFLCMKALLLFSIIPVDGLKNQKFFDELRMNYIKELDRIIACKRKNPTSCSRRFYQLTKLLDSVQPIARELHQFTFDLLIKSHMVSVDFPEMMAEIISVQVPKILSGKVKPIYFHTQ
Sequence of Luciferin 4-monooxygenase (Photinus pyralis) (P08659 whole entry, looked up): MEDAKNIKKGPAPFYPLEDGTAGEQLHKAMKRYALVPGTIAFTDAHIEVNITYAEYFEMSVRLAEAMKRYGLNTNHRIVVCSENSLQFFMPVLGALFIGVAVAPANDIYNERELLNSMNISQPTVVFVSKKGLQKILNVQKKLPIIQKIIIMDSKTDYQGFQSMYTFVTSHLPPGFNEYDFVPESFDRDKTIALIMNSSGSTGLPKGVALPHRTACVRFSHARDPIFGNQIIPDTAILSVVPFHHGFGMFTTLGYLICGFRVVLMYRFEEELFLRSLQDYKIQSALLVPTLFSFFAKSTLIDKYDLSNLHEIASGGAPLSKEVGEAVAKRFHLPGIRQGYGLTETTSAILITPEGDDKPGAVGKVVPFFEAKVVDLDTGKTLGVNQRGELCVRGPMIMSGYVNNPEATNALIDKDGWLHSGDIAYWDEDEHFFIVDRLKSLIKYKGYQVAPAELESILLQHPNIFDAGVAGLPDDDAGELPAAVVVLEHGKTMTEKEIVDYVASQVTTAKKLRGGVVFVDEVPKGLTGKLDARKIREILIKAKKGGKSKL
Sequence of Estrogen receptor (Homo sapiens) (P03372 whole entry, looked up, the tested form may be a part): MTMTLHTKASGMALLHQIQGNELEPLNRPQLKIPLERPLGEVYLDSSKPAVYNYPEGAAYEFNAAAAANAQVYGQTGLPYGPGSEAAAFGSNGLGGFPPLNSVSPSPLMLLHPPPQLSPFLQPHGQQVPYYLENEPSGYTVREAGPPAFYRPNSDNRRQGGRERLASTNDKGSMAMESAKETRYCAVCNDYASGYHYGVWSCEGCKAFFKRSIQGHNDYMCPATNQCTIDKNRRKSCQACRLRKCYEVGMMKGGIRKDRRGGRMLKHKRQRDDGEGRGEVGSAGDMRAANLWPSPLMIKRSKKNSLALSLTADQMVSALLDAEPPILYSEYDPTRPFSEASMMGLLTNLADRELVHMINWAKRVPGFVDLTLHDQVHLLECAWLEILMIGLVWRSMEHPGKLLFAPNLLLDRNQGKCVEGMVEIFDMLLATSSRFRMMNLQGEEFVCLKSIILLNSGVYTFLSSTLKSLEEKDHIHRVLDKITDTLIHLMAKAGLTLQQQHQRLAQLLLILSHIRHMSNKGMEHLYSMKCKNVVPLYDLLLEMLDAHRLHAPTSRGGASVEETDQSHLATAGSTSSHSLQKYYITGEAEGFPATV
Sequence of zebrafish Estrogen Receptor (ESR1), esr1 (gene 259252) (P57717 whole entry, looked up, the tested form may be a part): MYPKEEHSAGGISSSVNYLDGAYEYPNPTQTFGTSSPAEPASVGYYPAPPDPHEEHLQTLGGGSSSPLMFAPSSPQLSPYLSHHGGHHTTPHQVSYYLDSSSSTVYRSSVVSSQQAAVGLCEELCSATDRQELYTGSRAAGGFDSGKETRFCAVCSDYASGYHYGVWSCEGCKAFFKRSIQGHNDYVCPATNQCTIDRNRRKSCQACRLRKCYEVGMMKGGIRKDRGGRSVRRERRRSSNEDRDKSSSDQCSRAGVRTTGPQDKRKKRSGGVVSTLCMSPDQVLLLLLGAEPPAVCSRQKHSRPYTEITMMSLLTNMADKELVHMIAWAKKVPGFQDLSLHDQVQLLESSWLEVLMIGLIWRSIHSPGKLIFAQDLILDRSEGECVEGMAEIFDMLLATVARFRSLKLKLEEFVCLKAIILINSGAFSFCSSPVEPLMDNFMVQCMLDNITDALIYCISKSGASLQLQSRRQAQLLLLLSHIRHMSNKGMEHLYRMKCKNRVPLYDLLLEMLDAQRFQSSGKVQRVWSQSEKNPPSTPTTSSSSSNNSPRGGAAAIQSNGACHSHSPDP

As for `CN(C)C(=S)SSC(=S)N(C)C`, the AC50 is 80.1 µM (active) in assay [1]; 20 µM (active) in assay [2]; 22.6 µM (active) in assay [3]; 91 µM (active) in [4]; 50 µM (active) in [6]; 20.6 µM (active) in the assay with AR (gene 367) [7]. In addition, the result with AR (gene 367) [5] was inactive.

Regarding `N#Cc1nn(-c2c(Cl)cc(C(F)(F)F)cc2Cl)c(N)c1S(=O)C(F)(F)F` (stereo unspecified), the AC50 in [8] was 32 µM (active); in [2] it was 40.6 µM (active); in assay [3] it was 31.2 µM (active); in assay [4], 83.3 µM (active); in [6], 66.1 µM (active); in the assay with AR (gene 367) [7] it was 58 µM (active). The compound was classed as inactive in assay [9].

For `CCOC(=O)CC(SP(=S)(OC)OC)C(=O)OCC` (stereo unspecified), the call in assay [1] was inactive. Further, the AC50 in [2] is 92.5 µM (active); in assay [3] it was 85.1 µM (active); in assay [6], 78.9 µM (active); with AR (gene 367) [7], 88.6 µM (active).

On to `CCCC1COC(Cn2cncn2)(c2ccc(Cl)cc2Cl)O1` (stereo unspecified), for which the AC50 is 14.4 µM (active) in assay [1]; 27.6 µM (active) in assay [11]; 27 µM (active) in assay [12]; 74.8 µM (active) in [3]; 92.1 µM (active) in assay [4]; 71.2 µM (active) in assay [6]. Further, in the assay with AR (gene 367) [7], the AC50 is 76.1 µM (active). Further, the compound was classed as inactive (in assay [10]; in assay [2]; in assay [13]; in assay [14]; in [15]; with AR (gene 367) [5]).

Turning to `COC(=O)C=C(C)OP(=O)(OC)OC`, the outcome in assay [1] was inactive. Besides, the results for the AC50 in assay [2] and in assay [3] were 29.8 µM (active) and 19 µM (active), respectively.

Regarding `CCOP(=S)(OCC)SCn1c(=O)oc2cc(Cl)ccc21`, the compound was called inactive in [1]. The AC50 in assay [11] is 24.5 µM (active); in [2], 91.5 µM (active); in [3] it was 76.9 µM (active).

As for `CON(C)C(=O)Nc1ccc(Cl)c(Cl)c1`, the compound was called inactive in assay [1], in [10], in assay [2], in assay [3], in assay [13] and in assay [4]. Also, in [6], the result was inactive. The AC50 in assay [11] was 35.9 µM (active); in assay [12] it was 29.1 µM (active); in [3] it was 15.8 µM (active); in assay [14], 9.61 µM (active); in assay [15], 26.7 µM (active).
